Shown are actives, neighbours in structure and some others; about 3.8% of the full set was active somewhere.
GLS inh = glutaminase GLS (human) inhibition | GLS enzymatic activity, qHTS titration | Potency, µM (series often up to 45.5 µM), for inactives: at the highest dose activity change, negative = inhibition, hits mostly inhibitors | O94925 | 410,000 compounds, 0.21% hits | AID 624170
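Assay buffer: 45 mM KH2PO4 pH 8.2, 0.02% Tween-20. hKGA acts on L-glutamine (1 mM solution added); product glutamate is reported by an oxidase/peroxidase Amplex Red coupling, with fluorescence taken at baseline and 30 min.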
GCN5L2 inh = inhibitors of human GCN5L2 histone acetyltransferase. AID 504327. Potency, µM (doses to about 58.9 µM), without a hit: top-dose activity change, negative = inhibition, hits mostly inhibitors. GCN5L2 HAT assay, ThioGlo1 CoA-SH fluorescence. 390,000 compounds, 0.21% hits
Target sequence (Q92830 whole entry, looked up): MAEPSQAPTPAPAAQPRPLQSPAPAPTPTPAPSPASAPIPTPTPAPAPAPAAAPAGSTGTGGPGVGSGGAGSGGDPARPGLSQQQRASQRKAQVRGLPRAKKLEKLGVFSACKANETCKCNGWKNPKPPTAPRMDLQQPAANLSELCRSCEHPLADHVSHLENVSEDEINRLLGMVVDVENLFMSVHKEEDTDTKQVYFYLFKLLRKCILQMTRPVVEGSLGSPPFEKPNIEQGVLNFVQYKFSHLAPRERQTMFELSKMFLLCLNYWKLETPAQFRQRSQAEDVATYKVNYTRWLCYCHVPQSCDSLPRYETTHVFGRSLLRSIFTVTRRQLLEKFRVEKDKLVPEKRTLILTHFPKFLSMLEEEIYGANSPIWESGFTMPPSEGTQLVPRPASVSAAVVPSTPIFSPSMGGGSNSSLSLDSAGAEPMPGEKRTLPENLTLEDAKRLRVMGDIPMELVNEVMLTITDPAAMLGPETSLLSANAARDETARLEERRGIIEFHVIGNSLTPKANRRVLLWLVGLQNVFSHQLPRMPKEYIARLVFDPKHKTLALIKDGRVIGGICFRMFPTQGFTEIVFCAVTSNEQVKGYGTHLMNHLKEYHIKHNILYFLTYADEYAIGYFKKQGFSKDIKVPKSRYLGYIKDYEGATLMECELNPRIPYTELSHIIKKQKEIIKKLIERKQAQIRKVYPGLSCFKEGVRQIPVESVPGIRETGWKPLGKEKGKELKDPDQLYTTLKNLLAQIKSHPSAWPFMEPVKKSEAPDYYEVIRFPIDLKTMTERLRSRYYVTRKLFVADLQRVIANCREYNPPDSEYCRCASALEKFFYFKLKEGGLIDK
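Preincubate 20nM GCN5L2 with compound 15 min, RT → add 50uM ThioGlo1 + 75uM H3(1-25) + 70uM acetyl-CoA → read fluorescence 0 and 20 min. Primary qHTS; fluorescent artifacts likely.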
VDR inhibitor = blocks the human vitamin D receptor; VDR-SRC2-3 peptide fluorescence polarization, 2 h; P11473; Potency, µM, without a hit: max response, negative = inhibition, most hits filed as inhibitors; 400,000 compounds, 0.93% hits
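After 23 nl compound addition and a short centrifugation, plates sat for 2 hours at ambient temperature; polarization of fluorescence then indicated loss of VDR binding to peptide SRC2-3.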
TrxR1 substrate = substrates of rat thioredoxin reductase 1. Potency, µM (doses to about 114 µM), inactives show at the top dose activity change, negative = substrate turnover. O89049. 390,000 compounds, 0.01% hits. purified TrxR1 substrate turnover, NADPH consumption readout; note: nearly all actives have a fitted effect of over 50% in size
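Rat TrxR1, dispensed at 90 nM, was prereduced with 400 uM NADPH (final) for 5 min at ~22 deg C, then incubated with compound 15 min before 400 uM selenite. A first-read NADPH fluorescence drop versus no-compound background flagged substrates.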
rTrxR1 inhibitor = blocks rat thioredoxin reductase 1; Potency, µM (top dose mostly 114 µM), inactives show at the highest dose activity change, negative = inhibition, most hits filed as inhibitors; recombinant rTrxR1, NADPH fluorescence consumption, selenite substrate; 390,000 compounds, 1% hits; O89049; note: nearly all actives have a fitted effect of over 65% in size
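Rat TrxR1 (90 nM in the dispensed reagent) was pre-reduced with 400 uM NADPH for 5 min at room temperature, then incubated with compound for 15 min. After 400 uM selenite was added, NADPH fluorescence (Ex 340/Em 450 nm) was followed for 8 min.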
Sfp PPTase inh = inhibitors of Bacillus subtilis Sfp phosphopantetheinyl transferase; Biochemical Sfp PPTase activity, qHTS; AID 1490; Potency, µM, without a hit: largest response in the series, negative = inhibition, usual class: inhibitors; 310,000 compounds, 3.5% hits; Q9F4F7;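 note: the enzyme is Sfp with the accession as filed and its product quenches rhodamine fluorescence; 0% = enzyme reaction without inhibitor and -100% = no enzyme wells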
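Fluorescence-quenching assay with 15 nM Sfp, 5 uM rhodamine-CoA and 12.5 uM BHQ-2-labelled ybbR peptide in pH 7.6 Hepes/MgCl2 buffer. Enzyme was pre-incubated with compound for 15 min at room temperature. Rate was taken from the 30-min fluorescence change (525/598 nm).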
An asterisk follows results filed as active; ? = inconclusive; / = not tested or not shown; [ ] = remark or other dose. Calls come from the whole dose curve; as a rule, active = well fitted curve in the direction sought with a large enough effect; inconclusive = small, poorly fitted or top-dose-only effect, or another doubt; inactive = no such curve, though single readings can be large; an effect the other way counts as inactive or inconclusive. Unless noted, % is set by controls: 0 for no effect and ±100 for the full control effect; potency is the fitted concentration of half-maximal effect.

SMILES	GLS inh	GCN5L2 inh	VDR inhibitor	TrxR1 substrate	rTrxR1 inhibitor	Sfp PPTase inh
Cc1cc(-c2nnc(SCC(=O)Nc3nccs3)o2)no1	-6%	-26%	-8%	0%	20%	7%
CN(Cc1ccccc1)C(=O)COC(=O)c1ccc(S(=O)(=O)N(C)C)cc1	-2%	11%	2%	10%[57.1 µM]	10%[57.1 µM]	15%
CC(C)(C)C1=CC(=O)C(=O)C(C(C)(C)C)=C1	5.6µM*	?	?	-19%	-16%	1.1µM*
Cc1oc(-c2ccccc2)cc1C(=O)NC(Cc1c[nH]c2ccccc12)C(=O)O (configuration not stated)	?	4%	-17%	-9%	?	40µM*
COc1ccc(CN2CCN(Cc3ccco3)CC2)c(OC)c1	-1%	-1%	-16%	-11%[57.1 µM]	11%[57.1 µM]	56µM*
CCCCc1nc2c(c3c1CC(C)OC3)CN(CCOc1ccccc1)CC2 (configuration not stated)	/	/	/	/	/	16%
Cc1ccc2oc(=O)c3cc(C(=O)NCCCN4CCCC(C)C4)sc3c2c1 (configuration not stated)	-13%	3%	17%	12%	15%	6%
C[C@H](N)c1nnc(SCC(=O)c2ccc(Cl)cc2)o1	-5%	-1%	2%	5%	19%	-2%
O=C1NC2(CCSC2)C(=O)N1CC(=O)N(Cc1ccccc1)C1CCS(=O)(=O)C1 (configuration not stated)	-5%	-1%	10%	1%	13%	17%
O=C(O)c1ccc(/C=N/NC(=O)C(O)(c2ccccc2)c2ccccc2)cc1	4%	-4%	10%	-3%	7%	5%
COc1cc(C2NC(=O)c3ccccc3O2)cc(OC)c1OC (configuration not stated)	-7%	-10%	-7%	10%	20%	-6%
COCCn1c(C)cc(C2=NNC(=Nc3ccc(Cl)cc3Cl)SC2)c1C	-2%	-5%	2%	16%[57.1 µM]	-2%	56µM*
FC(F)(F)c1ccccc1-c1cncnc1NCCN1CCOCC1	/	-8%	45µM*	/	/	1%
O=C(N/C(=C\c1cccc([N+](=O)[O-])c1)C(=O)N1CCCCC1)c1cccs1	-1%	-4%	5%	-11%	-3%	14%
Cc1cc(C)c(S(=O)(=O)/N=C2\C=CC(=O)C(Cl)=C2)c(C)c1	12%	-16%	-25%	5%	18µM*	50µM*
Cc1cccc(NC(=S)N(CCN(C)C)Cc2cc3cc(C)cc(C)c3[nH]c2=O)c1	-8%	3%	9%	-10%	-17%	2%
CCOC(=O)C1=C(C)NC(=O)NC1c1ccc(-c2ccc(Cl)cc2)o1 (configuration not stated)	-2%	-2%	-14%	10%	-6%[57.1 µM]	8%
COc1ccccc1NC(=O)c1nc[nH]c1C(=O)Nc1ccccc1OC	1%	-6%	2%	20%[57.1 µM]	12%[57.1 µM]	56µM*
Cc1cccc(C(=O)NCCc2ccc(S(N)(=O)=O)cc2)c1[N+](=O)[O-]	5%	0%	8%	-16%	-17%	13%
O=C(O)C12CC3CC(C1)CC(n1ncc(NCc4ccco4)c(Cl)c1=O)(C3)C2	1%	-15%	4%	9%	?	35µM*
CC(=O)c1ccc(N=Nc2ccc(N(C)C)cc2)cc1	0%	-5%	14%	-10%	1%	-3%
Cc1cc(C)c2c(=O)[nH]c(SCC(=O)c3ccc(C)c(C)c3)nc2n1	3%	-1%	-6%	-2%[57.1 µM]	8%[57.1 µM]	56µM*
CCC(C)NC(=O)CSc1nc2ccccc2c(=O)n1CCCN1CCCCC1 (configuration not stated)	-7%	?	-9%	1%	58%[11.4 µM]	16%
CCC(C)c1ccccc1NC(=O)C(C)N(C)Cc1cccc(OC)c1 (configuration not stated)	0%	-8%	9%	-3%	7%	50µM*
CCS(=O)(=O)C1=NSC2=NC(=O)/C(=C\c3ccc(OC(=O)c4ccco4)c(OC)c3)C(=N)N21	4%	-5%	-25%	-16%	?	-4%
SMILES	GLS inh	GCN5L2 inh	VDR inhibitor	TrxR1 substrate	rTrxR1 inhibitor	Sfp PPTase inh
Cc1ccsc1C(=O)NNC(=S)NC1CCCCC1	14%	-21%	85%	5%	2%	7%
COc1ccc(NC(=O)CN2CCN(Cc3ccc4c(c3)OCO4)CC2)cc1OC	6%	4%	-6%	-1%	8%	56µM*
COc1ccc(CNC(=O)COC(=O)/C=C/c2ccco2)cc1	-13%	1%	5%	-4%	28µM*	?
CCCCCNS(=O)(=O)c1cc(C)ccc1OC	0%	1%	7%	-6%	-3%	?
COC(=O)c1ccccc1NC(=S)NC(=O)c1ccc(C)cc1	2%	34%	?	-9%	40µM*	-26%
COc1cc(OC)cc(C(=O)NCc2n[nH]c(=S)n2-c2ccccc2)c1	6%	-5%	3%	8%	-18%	89µM*
COc1cccc(NC(=O)c2sc3ncn(CC(=O)N4CCN(c5ccccn5)CC4)c(=O)c3c2C)c1	?	-1%	25µM*	-10%	-2%	8%
COc1ccc([C@H]2CC(=O)C=C(c3ccc(-c4ccccc4)cc3)C2)cc1OC	2%	-3%	-3%	-11%	5%	/
C=CC(C1=CC(=O)C(OC)=C(OC)C1=O)c1ccccc1 (configuration not stated)	/	-25%	1µM*	/	/	1.8µM*
COCCN1C(=O)CCC1(C)C(=O)Nc1ccc2ccccc2c1 (configuration not stated)	-4%	/	/	/	/	/
CCOc1cccc(=O)c2c(C)n(Cc3ccccc3)c(C)c12	0%	-7%	-21%	4%	21%	-16%
O=C(COC(=O)/C=C/c1ccco1)NCc1ccco1	-20%	-24%	-8%	-3%	?	50µM*
CCOC(=O)c1nn(-c2ccc(C)c(C)c2)c(=O)c2c(N)scc12	36%	?	8%	-14%	-3%	8.9µM*
O=C(c1coc(=O)c(Br)c1)N1CCCc2ccccc21	-3%	-17%	7%	124%[57.1 µM]	-5%[57.1 µM]	79µM*
CN1CCN(C2=C(Cl)C(=O)N(c3ccc(Cl)c(Cl)c3)C2=O)CC1	6%	-13%	?	4%[57.1 µM]	16µM*	4%
COc1cccc(-c2nc(CS(=O)(=O)CC(=O)NC3CCCC3)c(C)o2)c1	-12%	-5%	19%	-1%	-8%	7%
Nc1cc(=O)[nH]c(=O)n1-c1ccc(Cl)cc1	2%	6%	10%	5%[57.1 µM]	3%[57.1 µM]	6%
N=C1/C(=C\c2ccc(-c3cccc(Cl)c3)o2)C(=O)N=C2SC=C(c3ccccc3)N12	71%	?	?	-1%[57.1 µM]	-19%[57.1 µM]	6.3µM*
Cc1ccc(Cn2c(SCC(=O)N/N=C/c3ccc(C)o3)nc3ccccc32)cc1	-4%	-23%	-8%	-4%	?	56µM*
CCOC(=O)C1CCCN(C(=S)Nc2ccc(Nc3ccccc3)cc2)C1 (configuration not stated)	?	-16%	-9%	0%[57.1 µM]	8%[57.1 µM]	45µM*
CCCOc1ccc(Cl)cc1CNc1ccccc1	-1%	3%	-10%	4%	20%	-1%
CC1=CCC(C(=O)O)C(C(=O)Nc2cccnc2)C1 (configuration not stated)	2%	0%	6%	-14%[57.1 µM]	18%[57.1 µM]	16%
O=[N+]([O-])c1cccc(S(=O)(=O)N2CCc3ccccc3C2)c1	-2%	1%	-16%	-7%	-6%	17%

High-throughput results: PubChem, National Center for Advancing Translational Sciences (NCATS)
